Results from PubChem BioAssay.
The source made the active and inactive calls.

Assays:
[1] = small molecules captured by biotinylated probe aFSTL3 – biochemical, small-molecule microarray, fluorescence 635/667, stem cell growth factor project, primary screen (AID 1064); conditions: higher = more signal;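 note: measures binding of the biotinylated anti-FSTL3 antibody to printed compounds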
[2] = binders from COS7 lysate, DM2A8 probe, primary screen, torsin A project, cell lysate, small-molecule microarray, fluorescence 635/667 (AID 1065); conditions: higher = more signal, COS7 lysate expressing mutant human TOR1A
[3] = small molecules captured by biotinylated probe aFGF2 – biochemical, small-molecule microarray, fluorescence 635/667, stem cell growth factor project, primary screen (AID 1067); conditions: higher = more signal;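 note: measures binding of biotinylated aFGF2 protein to printed compounds on slides; z-score merges feature fluorescence and signal-to-noise across triplicate slides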
[4] = small molecules captured by biotinylated probe aFGF10 – biochemical, small-molecule microarray, fluorescence 635/667, stem cell growth factor project, primary screen (AID 1071); conditions: higher = more signal;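 note: score merges 667 nm spot intensity and signal to noise from triplicate slides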
[5] = target: Neurogenic locus notch homolog protein 2 (Homo sapiens) (UniProt Q04721); experiment: small molecules binding Notch2 protein – biochemical, small-molecule microarray, 635 nm fluorescence, stem cell growth factors, primary screen (AID 1073); conditions: higher = more signal
[6] = target: Pro-neuregulin-1, membrane-bound isoform (Homo sapiens) (UniProt Q02297); experiment: small molecules binding neuregulin-1 protein – biochemical, small-molecule microarray, fluorescence 635/667, psychiatric disease protein project, primary screen (AID 1075); conditions: NRG1 binding, 635 nm fluorescence, higher = more signal;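 note: score combines 667 nm spot fluorescence with signal to noise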
[7] = system: Neuregulin-1 EGF-like domain; experiment: small molecules binding NRG1 EGF domain – biochemical, small-molecule microarray, 635 nm fluorescence, primary screen (AID 1081); conditions: higher = more signal;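 note: binding of the protein to compounds printed on small-molecule microarray slides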
[8] = FRG1 expression reporter modulators in myotubes – cell-based, C2C12 myotubes, firefly/Renilla luciferase, luminescence, FRG1 inhibition for FSHD, primary screen (AID 1084); conditions: FRG1 promoter luciferase, higher = more signal, called active from +8 up or from −8 down
[9] = small molecules captured by biotinylated probe aFST – biochemical, small-molecule microarray, fluorescence 635/667, stem cell growth factor project, primary screen (AID 1086); conditions: higher = more signal;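 note: score merges 667 nm fluorescence with signal-to-noise of each printed compound spot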
[10] = binders of probe aHhip on microarray, primary screen, stem cell growth factor project, biochemical, small-molecule microarray, fluorescence 635/667 (AID 1087); conditions: higher = more signal;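 note: score merges spot fluorescence at 667nm with spot signal to noise ratio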

Chain of Pro-neuregulin-1, membrane-bound isoform (Homo sapiens) (Q02297 whole entry, looked up, the tested form may be a part, canonical isoform): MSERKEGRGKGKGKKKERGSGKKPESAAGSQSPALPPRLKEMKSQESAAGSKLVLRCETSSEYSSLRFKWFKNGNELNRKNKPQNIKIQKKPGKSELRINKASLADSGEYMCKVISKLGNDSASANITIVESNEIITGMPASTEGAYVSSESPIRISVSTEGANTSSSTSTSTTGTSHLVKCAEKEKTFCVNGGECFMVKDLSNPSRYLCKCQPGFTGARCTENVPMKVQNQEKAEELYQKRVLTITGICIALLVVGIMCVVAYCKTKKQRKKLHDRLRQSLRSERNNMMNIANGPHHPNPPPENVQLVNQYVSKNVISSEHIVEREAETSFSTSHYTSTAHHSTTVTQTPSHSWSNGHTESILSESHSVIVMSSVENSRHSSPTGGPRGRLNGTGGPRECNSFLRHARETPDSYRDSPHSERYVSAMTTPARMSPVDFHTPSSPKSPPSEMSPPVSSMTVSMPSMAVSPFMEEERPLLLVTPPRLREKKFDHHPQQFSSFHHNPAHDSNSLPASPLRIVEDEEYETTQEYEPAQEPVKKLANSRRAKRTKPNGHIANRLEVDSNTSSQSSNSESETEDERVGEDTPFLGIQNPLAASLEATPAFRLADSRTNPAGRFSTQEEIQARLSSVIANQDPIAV
Chain of Neurogenic locus notch homolog protein 2 (Homo sapiens) (Q04721 whole entry, looked up, canonical isoform): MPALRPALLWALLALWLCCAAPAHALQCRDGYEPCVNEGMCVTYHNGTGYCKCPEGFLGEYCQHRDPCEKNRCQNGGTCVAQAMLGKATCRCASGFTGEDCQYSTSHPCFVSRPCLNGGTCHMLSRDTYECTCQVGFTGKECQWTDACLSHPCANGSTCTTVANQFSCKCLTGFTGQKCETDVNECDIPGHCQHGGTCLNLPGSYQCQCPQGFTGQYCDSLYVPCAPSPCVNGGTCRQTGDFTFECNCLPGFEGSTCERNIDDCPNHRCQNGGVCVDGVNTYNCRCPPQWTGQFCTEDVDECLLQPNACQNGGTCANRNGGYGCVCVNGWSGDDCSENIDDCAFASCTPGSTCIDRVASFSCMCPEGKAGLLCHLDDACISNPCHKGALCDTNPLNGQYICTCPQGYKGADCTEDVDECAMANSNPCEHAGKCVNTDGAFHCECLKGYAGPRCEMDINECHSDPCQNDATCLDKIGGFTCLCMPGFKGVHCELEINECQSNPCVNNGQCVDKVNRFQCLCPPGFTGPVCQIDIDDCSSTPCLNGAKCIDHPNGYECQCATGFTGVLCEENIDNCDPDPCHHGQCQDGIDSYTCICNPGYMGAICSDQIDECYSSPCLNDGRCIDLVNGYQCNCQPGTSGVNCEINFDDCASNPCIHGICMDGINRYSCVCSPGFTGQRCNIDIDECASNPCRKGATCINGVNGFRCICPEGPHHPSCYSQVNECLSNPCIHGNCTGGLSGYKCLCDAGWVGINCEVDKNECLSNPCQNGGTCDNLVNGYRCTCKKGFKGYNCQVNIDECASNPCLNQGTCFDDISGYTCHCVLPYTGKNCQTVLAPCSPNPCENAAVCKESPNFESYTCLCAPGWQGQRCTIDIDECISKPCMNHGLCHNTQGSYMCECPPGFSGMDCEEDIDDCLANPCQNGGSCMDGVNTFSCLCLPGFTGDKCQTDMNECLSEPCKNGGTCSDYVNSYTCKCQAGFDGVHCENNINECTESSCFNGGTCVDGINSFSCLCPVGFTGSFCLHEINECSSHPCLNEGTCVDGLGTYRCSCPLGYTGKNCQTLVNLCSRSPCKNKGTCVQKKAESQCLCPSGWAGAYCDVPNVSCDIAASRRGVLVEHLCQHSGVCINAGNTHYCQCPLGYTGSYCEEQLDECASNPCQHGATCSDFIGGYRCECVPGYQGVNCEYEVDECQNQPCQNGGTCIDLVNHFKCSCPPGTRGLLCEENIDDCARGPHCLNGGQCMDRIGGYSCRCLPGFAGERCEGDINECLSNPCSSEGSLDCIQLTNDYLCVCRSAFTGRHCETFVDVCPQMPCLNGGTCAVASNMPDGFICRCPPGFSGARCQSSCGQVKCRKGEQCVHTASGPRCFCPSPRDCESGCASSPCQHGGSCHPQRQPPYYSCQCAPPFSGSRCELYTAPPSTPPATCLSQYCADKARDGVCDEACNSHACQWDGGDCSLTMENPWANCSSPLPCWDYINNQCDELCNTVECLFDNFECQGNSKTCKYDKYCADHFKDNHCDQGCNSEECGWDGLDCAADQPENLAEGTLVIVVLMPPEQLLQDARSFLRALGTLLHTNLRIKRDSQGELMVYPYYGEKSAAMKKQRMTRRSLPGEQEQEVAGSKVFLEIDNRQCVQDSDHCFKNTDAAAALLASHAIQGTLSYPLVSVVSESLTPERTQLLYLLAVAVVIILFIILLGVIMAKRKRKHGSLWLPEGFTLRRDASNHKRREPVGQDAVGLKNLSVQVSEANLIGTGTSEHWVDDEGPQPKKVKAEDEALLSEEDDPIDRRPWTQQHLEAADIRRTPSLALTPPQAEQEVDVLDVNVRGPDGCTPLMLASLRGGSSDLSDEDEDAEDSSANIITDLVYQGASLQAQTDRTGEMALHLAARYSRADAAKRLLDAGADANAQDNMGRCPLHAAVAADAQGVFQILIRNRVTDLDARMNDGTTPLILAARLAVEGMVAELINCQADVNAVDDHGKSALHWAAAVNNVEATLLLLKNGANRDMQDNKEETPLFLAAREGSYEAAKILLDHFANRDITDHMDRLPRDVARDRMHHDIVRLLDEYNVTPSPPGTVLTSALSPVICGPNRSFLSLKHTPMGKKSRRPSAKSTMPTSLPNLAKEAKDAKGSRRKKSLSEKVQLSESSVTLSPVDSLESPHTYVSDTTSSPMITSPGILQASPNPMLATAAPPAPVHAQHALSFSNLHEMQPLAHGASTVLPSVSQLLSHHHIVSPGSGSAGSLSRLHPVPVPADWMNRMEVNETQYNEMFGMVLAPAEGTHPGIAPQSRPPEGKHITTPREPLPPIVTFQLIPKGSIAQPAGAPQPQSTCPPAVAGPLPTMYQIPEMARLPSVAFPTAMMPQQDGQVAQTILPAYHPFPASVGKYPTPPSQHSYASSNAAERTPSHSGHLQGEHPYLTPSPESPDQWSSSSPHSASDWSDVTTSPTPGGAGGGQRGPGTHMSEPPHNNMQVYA

COC(=O)c1c(CC[C@@H](CO)NC(=O)NCCn2cc(C3(O)CCCC3)nn2)oc(C(C)=O)c1C(=O)OC
composite z-score [1]: -0.465 | composite z-score [2]: 0.24 | composite z-score [3]: 0.127 | composite z-score [4]: 0.173 | composite z-score [5]: -0.119 | composite z-score [6]: 0.718 | composite z-score [7]: 0.685 | z-score [8]: -0.598 (inactive) | composite z-score [9]: -0.204 | composite z-score [10]: -0.184

CCOC(=O)C[C@H]1[C@H](OC(=O)c2ccc(C(=O)c3ccccc3)cc2)[C@@H](NC(=O)c2ccc3ccccc3n2)c2cc(OCCCO)ccc2N1C(=O)c1ccccc1
composite z-score [1]: -0.384 | composite z-score [2]: 0.264 | composite z-score [3]: 0.0498 | composite z-score [4]: 1.03 | composite z-score [5]: 0.454 | composite z-score [6]: 0.45 | composite z-score [7]: 0.975 | z-score [8]: 0.823 (inactive) | composite z-score [9]: 0.493 | composite z-score [10]: -0.243

C=CCOC(=O)[C@H]1[C@@H]2C(=O)O[C@@H](c3ccccc3)[C@@H](c3ccccc3)N2[C@@H](c2ccc(OCCOC(=O)[C@H]3C[C@H]4C(=O)N[C@@H](CCCC[N+](C)(C)C)C(=O)N4[C@H]3c3ccc(O)cc3)cc2)[C@]12C(=O)Nc1ccc(I)cc12
composite z-score [1]: -0.301 | composite z-score [2]: 1.33 | composite z-score [3]: -0.0904 | composite z-score [4]: -0.333 | composite z-score [5]: -0.295 | composite z-score [6]: 2.05 | composite z-score [7]: 0.595 | z-score [8]: 2.93 (inactive) | composite z-score [9]: -0.333 | composite z-score [10]: 0.6

C=CC[C@]1(C(=O)NCc2ccccc2)N=C(c2ccc(OCCCO)cc2)O[C@H]1c1ccccc1N=[N+]=[N-]
composite z-score [1]: -0.158 | composite z-score [2]: 1.46 | composite z-score [3]: 0.282 | composite z-score [4]: 0.399 | composite z-score [5]: 1.13 | composite z-score [6]: 1.24 | composite z-score [7]: 1.04 | z-score [8]: -0.71 (inactive) | composite z-score [9]: 1.08 | composite z-score [10]: -0.171

CC(C)C(=C=CC[C@@H](O)c1ccc(OCCO)cc1)C[C@@H](O)c1ccccn1
composite z-score [1]: -0.149 | composite z-score [2]: 0.651 | composite z-score [3]: 0.0297 | composite z-score [4]: 1.19 | composite z-score [5]: 0.344 | composite z-score [6]: -0.272 | composite z-score [7]: 0.826 | z-score [8]: 0.463 (inactive) | composite z-score [9]: -0.0267 | composite z-score [10]: -0.166

C=CCN1C(=O)[C@@]2(CC=C)N=C(c3ccc(OCCCO)cc3)O[C@H]2c2ccccc21
composite z-score [1]: 0.529 | composite z-score [2]: 0.194 | composite z-score [3]: 0.0606 | composite z-score [4]: -0.0534 | composite z-score [5]: 1.38 | composite z-score [6]: 1.3 | composite z-score [7]: 1.37 | z-score [8]: -2.47 (inactive) | composite z-score [9]: 0.835 | composite z-score [10]: -0.318

C=C(/C(=C/C[C@H](OC(C)=O)c1ccccc1OCCO)c1cnc2ccccc2c1)C(C)C
composite z-score [1]: 0.168 | composite z-score [2]: 0.126 | composite z-score [3]: -0.0419 | composite z-score [4]: 0.324 | composite z-score [5]: 0.775 | composite z-score [6]: 0.586 | composite z-score [7]: 0.87 | z-score [8]: -0.607 (inactive) | composite z-score [9]: 0.0254 | composite z-score [10]: 0.0274

C=C(COC)/C(=C/C[C@@H](OC(C)=O)c1ccc(OCCO)cc1)c1cnc2ccccc2c1
composite z-score [1]: -0.123 | composite z-score [2]: 0.093 | composite z-score [3]: 0.0059 | composite z-score [4]: 0.647 | composite z-score [5]: 0.912 | composite z-score [6]: 0.521 | composite z-score [7]: 0.957 | z-score [8]: -0.265 (inactive) | composite z-score [9]: 0.253 | composite z-score [10]: 0.0413

NC(=O)NCC#Cc1ccc2c(c1)[C@]1(C(=O)N2)[C@H](C(N)=O)[C@H]2C(=O)O[C@H](c3ccccc3)[C@H](c3ccccc3)N2[C@@H]1c1ccc(O)cc1
composite z-score [1]: 1.41 | composite z-score [2]: -0.0275 | composite z-score [3]: -0.0413 | composite z-score [4]: -0.166 | composite z-score [5]: -0.723 | composite z-score [6]: 1.14 | composite z-score [7]: -0.22 | z-score [8]: -0.0861 (inactive) | composite z-score [9]: 0.752 | composite z-score [10]: 1.15

COC(=O)[C@@]1(Cc2ccc(F)cc2)[C@H]2c3cc(C(=O)N4CCCC4)n(Cc4ccc(S(C)(=O)=O)cc4)c3C[C@H]2CN1C(=O)c1ccccc1
composite z-score [1]: 0.635 | composite z-score [2]: -0.266 | composite z-score [3]: 0.29 | composite z-score [4]: 0.983 | composite z-score [5]: 1.55 | composite z-score [6]: 1.88 | composite z-score [7]: 0.859 | z-score [8]: -0.205 (inactive) | composite z-score [9]: 2.09 | composite z-score [10]: -0.0169

CN1C(=O)C2C=CC(C(O)C#Cc3ccccc3)N(N3CCCCC3)C2C1=O (stereo not given)
composite z-score [1]: 0.819 | composite z-score [2]: 1.34 | composite z-score [3]: 0.454 | composite z-score [4]: 0.762 | composite z-score [5]: 1.44 | composite z-score [6]: 1.19 | composite z-score [7]: 1.19 | z-score [8]: -0.995 (inactive) | composite z-score [9]: 1.16 | composite z-score [10]: -0.0655

NCCCCCCNC(=O)[C@@H]1C[C@@H]2C(=O)NCC(=O)N2[C@@H]1c1ccc(O)cc1
composite z-score [1]: -0.175 | composite z-score [2]: 0.853 | composite z-score [3]: -0.14 | composite z-score [4]: 0.177 | composite z-score [5]: 0.571 | composite z-score [6]: 1.32 | composite z-score [7]: 1.41 | z-score [8]: 1.03 (inactive) | composite z-score [9]: 0.703 | composite z-score [10]: -0.207

CN1C(=O)C2C=CC(C(O)c3ccccc3)N(N(c3ccccc3)c3ccccc3)C2C1=O (stereo not given)
composite z-score [1]: -0.034 | composite z-score [2]: 0.287 | composite z-score [3]: 0.0561 | composite z-score [4]: 0.332 | composite z-score [5]: 0.924 | composite z-score [6]: 0.647 | composite z-score [7]: 0.553 | z-score [8]: 0.815 (inactive) | composite z-score [9]: 0.474 | composite z-score [10]: 0.245

O=C1NC(=O)C2C1C=CC(C(O)c1cccs1)N2Nc1ccc(Cl)cc1Cl (stereo not given)
composite z-score [1]: 0.709 | composite z-score [2]: -0.232 | composite z-score [3]: -0.0647 | composite z-score [4]: 0.0409 | composite z-score [5]: -0.0246 | composite z-score [6]: 1.25 | composite z-score [7]: 1.14 | z-score [8]: 0.224 (inactive) | composite z-score [9]: 0.0983 | composite z-score [10]: -0.191

CC1(C)[C@@H]2CC(C(O)C3C=CC4C(=O)N(c5ccccc5)C(=O)C4N3Nc3ccc([N+](=O)[O-])cc3)=C[C@H]1C2 (stereo not given in full)
composite z-score [1]: -0.204 | composite z-score [2]: 0.325 | composite z-score [3]: -0.0834 | composite z-score [4]: 0.873 | composite z-score [5]: 1.7 | composite z-score [6]: 1.88 | composite z-score [7]: 1.2 | z-score [8]: -1.08 (inactive) | composite z-score [9]: 0.352 | composite z-score [10]: -0.0852

COc1ccc(C#Cc2ccc3c(c2)[C@]2(C(=O)N3)[C@H](C(=O)Nc3nc4ccccc4s3)[C@H]3C(=O)O[C@H](c4ccccc4)[C@H](c4ccccc4)N3[C@@H]2c2ccc(O)cc2)cc1
composite z-score [1]: -0.433 | composite z-score [2]: 0.923 | composite z-score [3]: 0.0956 | composite z-score [4]: 1.13 | composite z-score [5]: 1.29 | composite z-score [6]: 1.38 | composite z-score [7]: 1.34 | z-score [8]: 1.46 (inactive) | composite z-score [9]: 1.36 | composite z-score [10]: -0.511

CCOC(=O)C[C@H]1[C@H](OC(=O)c2ccc(C(=O)c3ccccc3)cc2)[C@@H](NC(=O)c2ccc3ccccc3c2)c2cc(OCCCO)ccc2N1C(=O)Cc1ccc(OC)cc1
composite z-score [1]: -0.242 | composite z-score [2]: 0.151 | composite z-score [3]: -0.146 | composite z-score [4]: 0.66 | composite z-score [5]: 0.361 | composite z-score [6]: 0.401 | composite z-score [7]: 0.107 | z-score [8]: -0.314 (inactive) | composite z-score [9]: 0.441 | composite z-score [10]: -0.0645
